Assay results from the supplement of paper PMC10849652.
Of roughly 7,900 targets only a part is listed; those with a hit were picked by preference. About 0.6% of all pairs of compound and target were hits. Values without a mark were called inactive.

Assays:
Assay in all cases: log2 fold change, soluble protein after heating vs DMSO (PISA); higher = thermal stabilisation; K562 cells, 10 uM, 30 min; active = over 0.2 and 3.5 SD of the protein, either way, in both replicates (recomputed)
[1] = compound: CCCCN(Cc1ccc(C(=O)NO)cc1)C(=O)Nc1ccccc1 [Nexturastat A]
Method in brief: (§1)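 Soluble protein was quantified by TMTpro 16plex LC-MS/MS after channel sums were equalised. It was obtained as the supernatant after 21,000xg for 90 min from pooled aliquots of K562 cells (2×10^6 cells/mL, 10 μM compound, 30 min) heated for 3 min across 48°C-58°C and extracted in PBS with 0.5% NP-40 at 4°C. Thermal stability values are relative to control samples and come from duplicates. They are given as log2 fold changes.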

[2] = compound: CCCS(=O)(=O)Nc1ccc(F)c(C(=O)c2c[nH]c3ncc(-c4ccc(Cl)cc4)cc23)c1F [vemurafenib]
Method in brief: as §1

[3] = compound: CCCc1cc(C)[nH]c(=O)c1CNC(=O)c1cc(-c2ccnc(N3CCN(C)CC3)c2)cc2c1cnn2C(C)C
Method in brief: as §1

[4] = compound: CCN(CC)Cc1ccc2cc(COC(=O)Nc3ccc(C(=O)NO)cc3)ccc2c1 [givinostat]
Method in brief: as §1

[5] = compound: CCN(CCCOc1ccc2c(Nc3cc(CC(=O)Nc4cccc(F)c4)[nH]n3)ncnc2c1)CCOP(=O)(O)O [barasertib]
Method in brief: as §1

[6] = compound: CC1=CC=C(C=C1)SC2=C3C=C(SC3=CN=C2)C(=O)N
Method in brief: as §1

[7] = compound: CCCS(=O)(=O)Nc1ccc(F)c(C(=O)c2c[nH]c3ncc(Cl)cc23)c1F
Method in brief: as §1

[8] = compound: CC1=C(C=C(C=C1)NC(=O)C2=CC(=CC=C2)C(C)(C)C#N)NC3=CC4=C(C=C3)N=CN(C4=O)C
Method in brief: as §1

[9] = compound: CC1=NC(=CC=C1)C2=C(N=C(N2)C(C)(C)C)C3=CC4=NC=CN=C4C=C3
Method in brief: as §1

[10] = compound: CC1=C(C=C(C=C1)NC(=O)C2=CC(=CC=C2)N(C)C)NC(=O)C3=CC=C(C=C3)O
Method in brief: as §1

Chain of UniProt O75882 (O75882 whole entry, looked up): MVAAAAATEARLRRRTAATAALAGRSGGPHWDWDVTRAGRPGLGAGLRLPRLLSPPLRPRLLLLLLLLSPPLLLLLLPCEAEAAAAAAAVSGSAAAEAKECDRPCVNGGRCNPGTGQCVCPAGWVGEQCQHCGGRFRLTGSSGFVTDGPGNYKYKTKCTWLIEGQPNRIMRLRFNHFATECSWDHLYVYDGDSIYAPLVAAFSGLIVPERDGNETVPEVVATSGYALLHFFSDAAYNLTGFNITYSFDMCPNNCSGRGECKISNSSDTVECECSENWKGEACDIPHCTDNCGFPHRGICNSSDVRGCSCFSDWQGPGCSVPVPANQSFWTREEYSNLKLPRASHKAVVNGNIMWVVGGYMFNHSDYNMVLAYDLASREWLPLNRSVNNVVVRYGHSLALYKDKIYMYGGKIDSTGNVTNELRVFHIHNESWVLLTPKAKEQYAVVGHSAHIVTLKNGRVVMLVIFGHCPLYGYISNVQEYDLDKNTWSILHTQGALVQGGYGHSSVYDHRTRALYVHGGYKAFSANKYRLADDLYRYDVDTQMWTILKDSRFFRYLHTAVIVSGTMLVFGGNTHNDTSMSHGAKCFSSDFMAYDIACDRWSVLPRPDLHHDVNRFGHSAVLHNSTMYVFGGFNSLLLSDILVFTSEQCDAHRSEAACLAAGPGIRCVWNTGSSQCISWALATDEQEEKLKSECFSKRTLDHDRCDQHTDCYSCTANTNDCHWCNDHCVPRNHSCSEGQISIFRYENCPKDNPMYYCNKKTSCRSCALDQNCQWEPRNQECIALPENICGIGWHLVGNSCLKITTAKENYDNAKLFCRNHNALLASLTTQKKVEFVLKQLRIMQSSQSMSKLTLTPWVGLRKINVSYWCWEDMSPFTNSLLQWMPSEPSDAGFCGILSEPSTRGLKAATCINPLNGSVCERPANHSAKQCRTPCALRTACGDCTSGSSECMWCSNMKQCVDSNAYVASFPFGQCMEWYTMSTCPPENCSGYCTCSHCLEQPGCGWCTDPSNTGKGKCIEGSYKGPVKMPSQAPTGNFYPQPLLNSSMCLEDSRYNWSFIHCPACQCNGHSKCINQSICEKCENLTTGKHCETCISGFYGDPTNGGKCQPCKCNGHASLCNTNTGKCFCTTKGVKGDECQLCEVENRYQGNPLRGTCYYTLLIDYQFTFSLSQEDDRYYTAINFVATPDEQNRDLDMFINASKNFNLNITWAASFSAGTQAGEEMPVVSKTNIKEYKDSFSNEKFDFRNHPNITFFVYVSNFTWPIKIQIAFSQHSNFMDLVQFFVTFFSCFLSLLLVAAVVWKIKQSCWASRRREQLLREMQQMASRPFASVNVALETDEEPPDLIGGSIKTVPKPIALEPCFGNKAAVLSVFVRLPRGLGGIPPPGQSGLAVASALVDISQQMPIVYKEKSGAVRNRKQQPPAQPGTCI
Chain of UniProt P24666 (P24666 whole entry, looked up): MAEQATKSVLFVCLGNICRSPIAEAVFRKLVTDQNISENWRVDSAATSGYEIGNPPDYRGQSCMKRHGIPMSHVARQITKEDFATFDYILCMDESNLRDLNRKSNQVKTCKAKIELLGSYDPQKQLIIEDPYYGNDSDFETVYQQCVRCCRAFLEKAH
Chain of UniProt Q8IUR7 (Q8IUR7 whole entry, looked up): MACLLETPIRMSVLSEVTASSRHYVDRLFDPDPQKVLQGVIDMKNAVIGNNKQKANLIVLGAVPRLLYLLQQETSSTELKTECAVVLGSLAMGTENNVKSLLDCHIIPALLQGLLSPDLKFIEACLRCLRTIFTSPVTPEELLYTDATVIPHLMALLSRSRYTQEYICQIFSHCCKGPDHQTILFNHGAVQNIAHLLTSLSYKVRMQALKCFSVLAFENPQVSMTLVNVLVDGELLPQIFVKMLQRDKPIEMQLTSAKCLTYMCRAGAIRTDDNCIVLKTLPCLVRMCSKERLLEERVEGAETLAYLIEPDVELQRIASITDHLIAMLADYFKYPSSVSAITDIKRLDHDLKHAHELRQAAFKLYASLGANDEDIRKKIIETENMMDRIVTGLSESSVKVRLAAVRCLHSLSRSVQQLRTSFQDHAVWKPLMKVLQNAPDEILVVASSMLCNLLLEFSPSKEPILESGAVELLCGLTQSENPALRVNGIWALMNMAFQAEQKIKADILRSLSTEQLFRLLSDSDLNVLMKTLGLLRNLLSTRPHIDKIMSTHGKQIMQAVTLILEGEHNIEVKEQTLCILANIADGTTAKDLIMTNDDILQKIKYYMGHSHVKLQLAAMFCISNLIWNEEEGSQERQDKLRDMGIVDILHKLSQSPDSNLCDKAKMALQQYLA
Chain of UniProt P55196 (P55196 whole entry, looked up): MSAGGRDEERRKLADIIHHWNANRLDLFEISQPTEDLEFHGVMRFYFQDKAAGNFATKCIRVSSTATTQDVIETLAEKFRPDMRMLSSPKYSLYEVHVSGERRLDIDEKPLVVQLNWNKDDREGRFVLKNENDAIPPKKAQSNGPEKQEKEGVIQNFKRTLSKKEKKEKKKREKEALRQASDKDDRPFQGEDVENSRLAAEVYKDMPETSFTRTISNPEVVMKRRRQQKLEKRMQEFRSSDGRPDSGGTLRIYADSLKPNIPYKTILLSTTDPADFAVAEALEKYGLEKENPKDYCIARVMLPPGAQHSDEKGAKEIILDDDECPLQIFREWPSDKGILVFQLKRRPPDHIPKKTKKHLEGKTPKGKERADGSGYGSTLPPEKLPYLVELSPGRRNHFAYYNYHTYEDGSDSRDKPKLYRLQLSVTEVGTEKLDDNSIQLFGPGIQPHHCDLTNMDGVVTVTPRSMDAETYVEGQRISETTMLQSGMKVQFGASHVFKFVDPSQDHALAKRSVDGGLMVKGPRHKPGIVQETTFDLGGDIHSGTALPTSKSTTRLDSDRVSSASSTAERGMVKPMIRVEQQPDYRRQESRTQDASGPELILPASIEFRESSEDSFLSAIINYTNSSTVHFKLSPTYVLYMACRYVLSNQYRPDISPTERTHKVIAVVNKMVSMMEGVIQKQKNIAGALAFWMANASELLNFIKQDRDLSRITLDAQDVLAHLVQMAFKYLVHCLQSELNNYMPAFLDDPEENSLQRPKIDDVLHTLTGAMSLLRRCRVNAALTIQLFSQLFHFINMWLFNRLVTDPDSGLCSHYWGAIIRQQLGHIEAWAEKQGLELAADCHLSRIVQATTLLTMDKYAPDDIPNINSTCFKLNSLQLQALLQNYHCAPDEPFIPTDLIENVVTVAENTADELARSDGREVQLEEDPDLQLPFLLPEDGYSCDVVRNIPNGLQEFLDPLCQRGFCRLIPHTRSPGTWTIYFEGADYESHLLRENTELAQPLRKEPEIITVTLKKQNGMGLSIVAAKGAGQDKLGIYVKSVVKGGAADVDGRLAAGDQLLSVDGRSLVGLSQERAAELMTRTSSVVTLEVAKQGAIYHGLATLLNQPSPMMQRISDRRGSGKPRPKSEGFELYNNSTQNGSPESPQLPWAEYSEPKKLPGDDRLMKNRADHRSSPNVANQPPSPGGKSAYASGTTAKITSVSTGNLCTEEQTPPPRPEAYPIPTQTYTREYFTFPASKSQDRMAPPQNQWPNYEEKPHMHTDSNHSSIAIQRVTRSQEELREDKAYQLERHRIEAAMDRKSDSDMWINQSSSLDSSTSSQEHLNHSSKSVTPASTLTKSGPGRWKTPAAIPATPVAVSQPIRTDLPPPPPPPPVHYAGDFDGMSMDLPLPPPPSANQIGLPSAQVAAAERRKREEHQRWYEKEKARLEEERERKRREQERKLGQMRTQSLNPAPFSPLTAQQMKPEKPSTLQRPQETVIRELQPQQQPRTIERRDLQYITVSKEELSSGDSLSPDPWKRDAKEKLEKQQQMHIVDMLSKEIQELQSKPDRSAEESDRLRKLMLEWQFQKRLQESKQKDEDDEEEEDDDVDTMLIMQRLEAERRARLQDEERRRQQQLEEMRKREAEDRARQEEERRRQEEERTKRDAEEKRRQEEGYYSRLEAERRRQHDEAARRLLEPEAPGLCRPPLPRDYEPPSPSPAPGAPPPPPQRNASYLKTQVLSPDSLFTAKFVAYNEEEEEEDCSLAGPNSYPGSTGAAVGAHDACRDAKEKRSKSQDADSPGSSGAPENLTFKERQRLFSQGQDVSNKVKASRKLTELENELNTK
Chain of UniProt Q04771 (Q04771 whole entry, looked up): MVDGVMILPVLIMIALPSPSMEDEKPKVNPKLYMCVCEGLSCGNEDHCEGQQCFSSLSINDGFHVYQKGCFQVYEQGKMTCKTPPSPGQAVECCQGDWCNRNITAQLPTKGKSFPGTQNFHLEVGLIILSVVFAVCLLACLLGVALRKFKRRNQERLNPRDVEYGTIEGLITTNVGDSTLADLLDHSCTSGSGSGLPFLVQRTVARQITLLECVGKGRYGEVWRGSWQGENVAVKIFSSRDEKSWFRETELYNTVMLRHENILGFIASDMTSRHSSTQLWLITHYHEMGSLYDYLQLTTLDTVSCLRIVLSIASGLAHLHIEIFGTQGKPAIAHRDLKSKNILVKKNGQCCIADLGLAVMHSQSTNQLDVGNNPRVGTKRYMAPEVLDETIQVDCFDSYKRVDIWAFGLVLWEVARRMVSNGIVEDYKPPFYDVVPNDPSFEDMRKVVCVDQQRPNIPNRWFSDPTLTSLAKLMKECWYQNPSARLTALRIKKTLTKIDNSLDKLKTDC
Chain of UniProt P18846 (P18846 whole entry, looked up): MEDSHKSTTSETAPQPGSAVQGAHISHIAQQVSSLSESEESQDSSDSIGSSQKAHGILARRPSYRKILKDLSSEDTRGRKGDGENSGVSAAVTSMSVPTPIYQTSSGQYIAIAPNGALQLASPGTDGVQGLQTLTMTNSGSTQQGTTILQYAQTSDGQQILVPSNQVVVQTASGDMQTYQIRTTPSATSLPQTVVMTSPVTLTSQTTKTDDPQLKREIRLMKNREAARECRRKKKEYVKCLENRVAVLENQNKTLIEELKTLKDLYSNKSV
Chain of UniProt P40617 (P40617 whole entry, looked up): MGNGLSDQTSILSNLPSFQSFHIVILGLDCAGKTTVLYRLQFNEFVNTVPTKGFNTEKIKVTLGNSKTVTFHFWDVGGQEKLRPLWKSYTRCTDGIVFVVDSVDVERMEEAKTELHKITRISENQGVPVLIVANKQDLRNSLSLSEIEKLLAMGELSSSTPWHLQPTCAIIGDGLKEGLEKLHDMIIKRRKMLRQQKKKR

Target	log2 fold change [1]	log2 fold change [2]	log2 fold change [3]	log2 fold change [4]	log2 fold change [5]	log2 fold change [6]	log2 fold change [7]	log2 fold change [8]	log2 fold change [9]	log2 fold change [10]
ARHGAP25 isoform 4 (UniProt P42331)	0.078	0.086	-0.052	0.307	-0.018	–	–	–	–	–
ARMC8 isoform 6 (UniProt Q8IUR7)	–	0.031	–	0.075	-0.021	–	–	–	–	–
BSCL2 isoform 4 (UniProt Q96G97)	-0.174	0.179	-0.124	0.052	0.199	-0.073	-0.043	–	–	–
ATP6V0A1 (UniProt Q93050)	–	–	–	–	-0.095	–	–	–	–	–
APH1A (UniProt Q96BI3)	–	0.237	-0.085	0.021	0.002	0.091	0.121	-0.136	0.042	–
ARFIP1 isoform 2 (UniProt P53367)	-0.025	–	0.121	0.061	0.019	0.051	0.097	-0.106	0.031	–
ATRN (UniProt O75882)	-0.135	-0.026	-0.003	0.026	-0.09	-0.034	0.054	0.037	-0.061	–
ATXN3 isoform 1 (UniProt P54252)	–	0.005	-0.016	0.02	0.179	0.012	0.04	–	-0.043	-0.08
BRAF (UniProt P15056)	-0.053	0.148	-0.049	-0.031	0.022	0.02	0.144	0.15	-0.01	–
ATF1 (UniProt P18846)	-0.026	0.035	0.002	0.003	0.079	-0.113	-0.016	-0.066	–	–
ANGEL1 (UniProt Q9UNK9)	–	-0.079	–	–	0.033	–	–	–	0.591 (active)	-0.121
ACSL6 isoform 1 (UniProt Q9UKU0)	0.082	0.17	0.035	0.04	0.133	–	–	0.075	–	-0.014
ADD2 isoform 9 (UniProt P35612)	–	–	0.079	–	0.047	-0.067	-0.114	0.191	–	0.065
BRAF, A0A2R8Y8E0	–	–	-0.078	-0.006	–	–	–	–	-0.021	-1.03 (active)
AFDN isoform 1 (UniProt P55196)	-0.164	0.342	0.062	0.259	-0.045	–	–	0.035	0.03	0.083
AKNA (UniProt Q7Z591)	–	–	–	0.177	–	-0.047	-0.02	0.079	–	–

Target	log2 fold change [1]	log2 fold change [2]	log2 fold change [3]	log2 fold change [4]	log2 fold change [5]	log2 fold change [6]	log2 fold change [7]	log2 fold change [8]	log2 fold change [9]	log2 fold change [10]
AZI2 (UniProt Q9H6S1)	–	0.047	–	0.028	-0.023	–	–	-0.091	–	0.045
ALG14 (UniProt Q96F25)	-0.479	-0.053	-0.131	0.03	0.03	0.045	0.052	–	0.068	-0.13
ADAMTS5 (UniProt Q9UNA0)	–	-0.095	-0.572	0.222	0.02	–	–	-0.171	-0.164	-0.022
ACOX3 (UniProt O15254)	0.039	0.057	0.184	-0.01	-0.035	-0.192	-0.009	0.111	-0.011	–
BRD2 isoform 2 (UniProt P25440)	–	-0.033	–	-0.596	-0.053	0.039	0.014	0.348	0.076	–
ARL4A (UniProt P40617)	–	–	0.078	–	0.057	–	–	–	–	–
ABCA4 (UniProt P78363)	0.576 (active)	–	0.033	0.23	0.015	–	–	-0.145	-0.168	-0.068
ADD1 isoform 4 (UniProt P35611)	0.024	–	–	–	0.03	–	–	–	0.098	–
AUNIP isoform 2 (UniProt Q9H7T9)	–	0.081	–	0.083	–	0.101	0.073	0.113	–	–
ATXN7L3 isoform 2 (UniProt Q14CW9)	–	–	0.137	-0.046	-0.042	–	–	0.013	-0.09	-0.017
AP2M1 (UniProt C9JTK4)	0.009	-0.262	-0.172	–	-0.079	–	–	-0.04	-0.033	–
AUH (UniProt Q13825)	–	0.091	-0.185	0.279	0.096	-0.107	0.008	–	0.082	-0.007
ACTR3B (UniProt Q9P1U1)	–	0.019	–	0.147	–	-0.05	0.014	–	0.198	-0.046
BRMS1 (UniProt Q9HCU9)	0.512 (active)	–	0.137	–	–	–	–	–	–	–
ACP1 (UniProt P24666)	0.001	0.071	0.039	0.076	0.12	0.01	-0.047	0.007	-0.123	–
ACVR1 (UniProt Q04771)	0.037	0.015	-0.149	0.031	–	0.011	0.017	-0.194	–	–
